A number with no mark means an inactive call. The rule behind the calls is not given here.
Each molecule was assayed against Pantothenate synthetase (Mycobacterium tuberculosis (strain ATCC 25618 / H37Rv)) (UniProt P9WIL5) (assay: Coupled enzyme confirmation of inhibitors against recombinant Mtb PanC (AID 375;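 note: 0% = full reaction with vehicle and 100% = no enzyme background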)). Details: coupled enzyme assay; at 10 µM, active compounds read high.
Pantothenate synthetase (Mycobacterium tuberculosis (strain ATCC 25618 / H37Rv)), sequence (P9WIL5 whole entry, looked up): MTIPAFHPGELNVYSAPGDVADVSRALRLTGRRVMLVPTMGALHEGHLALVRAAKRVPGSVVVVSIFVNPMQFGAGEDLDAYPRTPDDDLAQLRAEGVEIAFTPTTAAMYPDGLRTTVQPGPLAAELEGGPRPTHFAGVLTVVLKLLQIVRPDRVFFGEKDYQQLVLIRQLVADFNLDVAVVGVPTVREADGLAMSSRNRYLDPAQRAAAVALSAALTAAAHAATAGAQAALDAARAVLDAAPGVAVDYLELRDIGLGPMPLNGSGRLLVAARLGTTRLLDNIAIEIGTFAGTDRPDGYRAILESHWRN

Compound	inhibition [%]
COc1ccccc1-n1c(C)nnc1SCC(=O)Nc1cccc(C(C)=O)c1	0
O=C(CN1CCC(c2nc3ccccc3s2)CC1)NCc1cccs1	3
CC1=C(C(=O)OC2CCCCC2)C(c2cccnc2)n2ncnc2N1 (configuration not stated)	0
CCn1c(SCC(=O)Nc2cc(C)on2)nc2sc3c(c2c1=O)CCCC3	0
CC(C)NC(=O)c1ccccc1NC(=O)c1ccccc1N(C)S(C)(=O)=O	4
N#CC1=C(N)N2C(=C(C#N)C13CCCCC3)SC1CCCCC12O (configuration not stated)	0
COCCn1c(SCC(=O)c2ccccc2)nc2c(c1=O)SC(C)C2 (configuration not stated)	0
CC(C)(C)OC(=O)NCCc1nnc(SCC(=O)c2ccc(Cl)cc2)o1	0
Cc1ccc(S(=O)(=O)N2CCC(C(=O)N3CCN(Cc4ccccc4)CC3)CC2)cc1	0
N#Cc1cnc(SCC(=O)Nc2ccccc2C(F)(F)F)nc1N	4
CCOC(=O)CN1CC23C=CC(O2)C(C(=O)Nc2ccc(OCC)cc2)C3C1=O (configuration not stated)	3
CCOC(=O)N1CCC(NC(=O)CCC(=O)N2CC(C)Oc3ccc(Cl)cc32)CC1 (configuration not stated)	2
COc1cc(C(=O)OC(C)CN2CCCC2)cc(OC)c1OC (configuration not stated)	4
CC(C)OC(=O)CSc1nnc(-c2ccco2)n1N	0
CCOC(=O)CSc1nnc(CNC(=O)c2ccc(OC)c(OC)c2)n1C	0
O=C(Nc1ccc2c(c1)nc1n2CCSC1)c1ccccc1	0
Cc1ccc(-c2nnn(CC(=O)N(CC3CCCO3)C(C(=O)NC(C)(C)C)c3ccc(F)cc3)n2)o1 (configuration not stated)	6
